# Several values for one entry are separate records, joined by “and”; a condition that tells them apart may be missing. Equal entries are not always repeated. This is part of a sample that, as a whole, favours compounds with a hit. Of some 83,000 tested, about 20% had one in any assay.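 96-well plates, one dose, 48 hours. Percent growth reported; active if below 10.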 A number with no mark means an inactive call. Activity calls are given as the source filed them.
# Tested on: HL-60(TB) leukemia
# Test: NCI-60 one-dose screen, 48 h (100 = growth as untreated, 0 = no growth, -100 = all killed)
# Conditions: 10 µM unless noted
row,SMILES,growth
1,Cc1c2c(nn1C(=O)c1nn(-c3ccc(Cl)cc3)cc1O)-c1ccccc1CC2,-43.4% (active)
2,O=C(/C(=C/c1ccc([N+](=O)[O-])cc1)SCc1ccc(Cl)cc1)c1ccc(F)cc1,59.5%
3,CN1CCN(CCCOc2cccc3nc(Nc4ccc(Cl)c(C(F)(F)F)c4)ccc23)CC1,82.3%
4,Oc1c(Br)cc(Cl)cc1C(c1cc(Cl)cc(Br)c1O)C(Cl)(Cl)Cl,9.73% (active)
5,CC(C)(C)c1cc(-c2nc3ccc(N4CCN(S(C)(=O)=O)CC4)cc3[nH]2)cc(C(C)(C)C)c1O,90.2%
6,NC(N)=N/N=C(/c1ccccc1)c1ccc(Cl)cc1,105%
7,Cc1ccc2c(C(C[N+](=O)[O-])c3ccccc3F)c(-c3ccccc3)[nH]c2c1 (stereo not given),27.3%
8,CCc1cccc2c3c(sc12)C(c1ccc(Cl)cc1)C(C#N)=C(N)O3 (stereo not given),-8.89% (active)
9,OCC1CCC(O)C(CO)N1 (stereo not given),98.2%
10,Oc1c(C(Nc2cccc3ccccc23)c2ccccc2)ccc2cccnc12 (stereo not given),-37.4% (active)
11,COc1ccc(C2C3=C(COC3=O)N(CCO)c3cc4c(cc32)CCC4)cc1 (stereo not given),4.72% (active)
12,COc1ccc(C(=O)COc2ccc(/C=C3\Oc4ccccc4C3=O)cc2)cc1,76%
13,CCN(CC)C(=O)/C=C(/C)c1ccccc1,101%
14,OC(Cc1cccnc1)c1ccccc1 (stereo not given),64.3%
15,COc1ccc(-c2nocc2-c2cc(OC)c(OC)c(OC)c2)cc1,-14.7% (active)
16,COc1cc(-c2cc3ncccc3c3nc(N)c4cccnc4c23)cc(OC)c1OC,6.71% (active)
17,O=C(Nc1cc(Cl)ccc1O)c1ccc(Nc2ccnc(C(F)(F)F)c2)cc1,-11% (active)
18,O=S(=O)(NCCCNc1nccc(-c2c(-c3ccc(F)c(O)c3)nc3occn23)n1)c1ccc(Cl)cc1,94.2%
19,O=C(NCCc1ccccc1)C1CCC(=O)N1Cc1ccc(Br)cc1 (stereo not given),89%
20,CN(C)c1ccc(-c2cc(-c3ccc(Nc4nc(Nc5ccc(Cl)cc5)nc(Nc5ccc(Cl)cc5)n4)cc3)no2)cc1,3.2% (active)

row,SMILES,growth
1,O=C(NCCCl)c1cc(Cl)cc(Cl)c1,95.5%
2,COc1ccc2oc3c(C)c4c(c(C)c3c2c1)C(=O)N(Cc1ccccc1)C4=O,96.2%
3,COc1cc(C(=O)c2ccccc2C(=O)O)c(OC)c2c1CCCC2,36.8% and 97.1%
4,OC1CC2c3ccccc3C1c1ccccc12 (stereo not given),109%
5,Clc1ccc(CNc2c3ccccc3nc3ccccc23)cc1,44.7%
6,CN(C)CCn1cc(-c2ccc3c(Nc4ccc(CC(=O)Nc5cccc(F)c5)cc4)ncnc3c2)cn1,-55.3% [30 µM] (active)
7,C[n+]1c(/C=C/c2c[nH]c3ccccc23)ccc2ccccc21,73.9%
8,COc1cc(-c2nc(SCCC(C)C)nc(Nc3ccccc3Cl)c2C#N)cc(OC)c1OC,101%
9,COc1cc2c3c(c4c5ccccc5[nH]c4c2c(OC)c1OC)C(=O)N(CCN1CCOCC1)C3=O,69%
10,N#CC1=C(N)n2nc(-c3ccncc3)nc2NC1c1cccc2ccccc12 (stereo not given),89.8%
11,COc1ccc(C(=S)c2cc(OC)c(OC)c(OC)c2)cc1OC(=O)CCl,-33% (active)
12,COc1ccc(C(CC(=O)c2ccc3c(c2)OCO3)C(=O)O)cc1OC (stereo not given),101% and 99.7%
13,CC1(C(=O)O)NC(C(=O)O)Cc2c1[nH]c1ccccc21 (stereo not given),99.8%
14,COc1cccc(C2C(C#N)=C(N)Oc3cc(N)ccc32)c1 (stereo not given),-19% (active)
15,CCc1cnn2c(NCc3ccc[n+]([O-])c3)cc(N3CCCC[C@H]3CCO)nc12,-43.2% (active)
16,Nc1c(C(=O)Nc2ccccn2)sc2nc3c(cc12)CCCCCC3,-22.2% (active)
17,Cc1ccccc1/C=C1\CN(C(=O)OC(C)(C)C)C/C(=C\c2ccccc2C)C1=O,40.6%
18,NC1=NC(=O)C(c2ccccc2)(c2ccccc2)S1,97.9%
19,Cc1c(-c2noc(-c3ccc([N+](=O)[O-])cc3)n2)no[n+]1[O-],102%
20,CN1CCc2c(Sc3ccc(C(=O)NO)cc3)c3ccccc3n2C1,60.3%

# Reference: PubChem BioAssay (NCI)
